In all, about 33,000 sequences were measured (“E-score (-0.5 to 0.5)”: median about -0.043, highest 2% from about 0.37 on). What follows is part of a selection rich in the highest values, with near analogues and random picks from the rest.
target: T1, Upc2 (UniProt Q12151); assay: PBM E-score (8-mer binding enrichment) (E-score (-0.5 to 0.5)); higher = stronger / more preferred TF binding; details: protein concentration: 200 nM; construct: GST-full length
T1 sequence: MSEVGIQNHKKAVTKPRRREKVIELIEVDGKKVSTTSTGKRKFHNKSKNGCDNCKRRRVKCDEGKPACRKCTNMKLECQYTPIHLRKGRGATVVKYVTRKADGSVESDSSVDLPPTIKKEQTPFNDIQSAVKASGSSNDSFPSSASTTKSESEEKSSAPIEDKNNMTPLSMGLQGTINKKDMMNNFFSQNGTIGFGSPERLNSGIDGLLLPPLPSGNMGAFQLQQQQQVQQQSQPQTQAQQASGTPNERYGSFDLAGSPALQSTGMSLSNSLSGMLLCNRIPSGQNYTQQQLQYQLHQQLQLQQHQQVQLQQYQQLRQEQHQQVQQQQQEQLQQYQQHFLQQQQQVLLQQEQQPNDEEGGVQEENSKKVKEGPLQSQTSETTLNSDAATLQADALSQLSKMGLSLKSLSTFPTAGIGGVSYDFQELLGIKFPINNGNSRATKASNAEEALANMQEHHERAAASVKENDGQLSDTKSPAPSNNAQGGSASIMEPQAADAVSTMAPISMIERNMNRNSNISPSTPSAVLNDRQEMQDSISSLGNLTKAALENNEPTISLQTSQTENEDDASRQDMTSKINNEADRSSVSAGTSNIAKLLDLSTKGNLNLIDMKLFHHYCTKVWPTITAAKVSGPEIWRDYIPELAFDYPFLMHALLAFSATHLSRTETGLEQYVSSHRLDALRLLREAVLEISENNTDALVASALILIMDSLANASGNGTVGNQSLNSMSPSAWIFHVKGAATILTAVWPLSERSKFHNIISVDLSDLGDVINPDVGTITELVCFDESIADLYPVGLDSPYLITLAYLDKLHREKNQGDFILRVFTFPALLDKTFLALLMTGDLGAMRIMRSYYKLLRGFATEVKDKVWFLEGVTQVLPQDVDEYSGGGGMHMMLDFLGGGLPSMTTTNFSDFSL
Procedure: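 Universal 'all 10-mer' protein binding microarrays (Agilent AMADID 015681) probed with GST-tagged S. cerevisiae TFs (full-length or DBD) made by in vitro transcription/translation (PURExpress), about 100-200 nM. Bound TF was detected with fluorescent anti-GST. Each ungapped 8-mer (which stands for itself and its reverse complement) is scored by the PBM enrichment score (E-score), a modified Wilcoxon-Mann-Whitney statistic from -0.5 to +0.5, computed with the Universal PBM Analysis Suite. Scale: above 0.35 generally sequence-specific binding.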

Row | Sequence | PBM E-score
1 | ATACGATA | 0.472
2 | CAATCGTC | -0.144
3 | CGTTCCCA | 0.373
4 | ACCATACG | 0.399
5 | CACGAAAG | -0.0189
6 | ACCATACA | -0.0345
7 | CATGAGTC | -0.0488
8 | ATACGGCA | 0.422
9 | AGTAAAGA | -0.212
10 | ACATAACG | 0.116
11 | AAGGCACC | -0.24
12 | AGTCGTGA | -0.0656
13 | GTTGCAGA | -0.126
14 | ATGATCCG | -0.0506
15 | CCCTAGCA | -0.26
16 | CCTGGGGC | -0.165
17 | AGACGAGA | 0.184
18 | CCGACGAA | 0.067
19 | ACTGTGCG | 0.134
20 | ACGAGTAG | 0.368
21 | CCCCGTAA | 0.308
22 | AGACGGCA | -0.162
23 | ATGTAAAC | 0.27
24 | TACGAAAA | 0.411
25 | GAACGAAA | 0.416

Row | Sequence | PBM E-score
26 | ATTACCGC | 0.0457
27 | ACTATACA | 0.11
28 | ATTCGTTG | 0.215
29 | GCTTCACA | -0.124
30 | CTCGTTCA | 0.476
31 | AGCGGGTC | -0.0751
32 | AATACGGG | 0.229
33 | ATCGTTTC | 0.401
34 | AACCGTAC | 0.311
35 | CTTGTACA | -0.0692
36 | CAAACGTA | 0.259
37 | TCGTAGCA | 0.39
38 | GAACGGGA | 0.238
39 | CGTAAACC | 0.364
40 | ATTTACGG | 0.297
41 | AGTACGAA | 0.384
42 | GACGATAA | 0.111
43 | ACAATAAT | 0.0963
44 | AGCGATAA | 0.0894
45 | CCGGAGCA | -0.0221
46 | GCCGTATA | 0.48
47 | GTATATAC | 0.395
48 | ATCTTCCG | 0.168
49 | AAAGAAGG | -0.138
50 | AGGGAACG | 0.39

Row | Sequence | PBM E-score
51 | GGTTAAAC | 0.232
52 | CAAATAGA | -0.0516
53 | AGTTTGGC | -0.015
54 | ACATAGGC | -0.126
55 | CTTGCACC | 0.0237
56 | GCCTCGGA | 0.135
57 | CAACGATG | 0.0412
58 | ACCACGTG | 0.0941
59 | CTGAACGA | 0.472
60 | ACAACACT | 0.0862
61 | TCTCGTAA | 0.434
62 | AGGCGTGA | -0.00507
63 | CACAAGGC | -0.308
64 | ACAAGCTC | -0.0437
65 | AATCGTGC | 0.229
66 | CCCGTAGG | -0.0508
67 | ACTAAACA | -0.109
68 | CCGAGCCG | 0.106
69 | ATCGCAAG | -0.255
70 | ACACTGTA | 0.106
71 | CAATCGTG | -0.153
72 | GGCGTTAA | 0.161
73 | ACCTCGTG | 0.2
74 | GCCAATAC | 0.0787
75 | ACGAACGC | 0.323

Row | Sequence | PBM E-score
76 | CGTTGTTA | 0.0821
77 | AAACGATA | 0.459
78 | ACGGTGGG | 0.134
79 | CCGCTGGC | -0.258
80 | AGTCGTAT | 0.467
81 | ATAAACTG | -0.0103
82 | ACTCGACC | -0.0381
83 | CGTTCGGA | 0.265
84 | ATTGTGCC | -0.149
85 | AGCTATGG | -0.158
86 | AACTGTGT | -0.137
87 | AAACATCG | -0.033
88 | CCAAGGAC | -0.247
89 | CTAGGTCA | -0.214
90 | GCCAGACC | -0.138
91 | AACGACTA | 0.379
92 | CACCTCCC | -0.174
93 | AAACGGTC | 0.344
94 | CCGAGAAC | 0.117
95 | CCGCGTAC | 0.324
96 | GCAGTTAA | 0.0277
97 | CGCTTACC | 0.301
98 | AAAGCAGT | -0.125
99 | GCCGTTTA | 0.465
100 | GCAATCTA | -0.0928

Row | Sequence | PBM E-score
101 | TACGATAA | 0.416
102 | TGTACCAA | 0.03
103 | CTACCACA | -0.234
104 | CGTTCAAA | 0.369
105 | GAACGATC | 0.429
106 | AGTTCGTC | 0.0871
107 | CACGAAGC | 0.017
108 | ACGCACTC | 0.151
109 | GGGTCGAA | 0.0267
110 | GACGAATA | 0.0289
111 | ATTCGTAA | 0.399
112 | AGTACCCA | -0.131
113 | GGGTACGA | 0.465
114 | TCCGAGAA | 0.248
115 | ACTCGTAA | 0.433
116 | CCGACGTA | 0.225
117 | TATATCAA | -0.04
118 | ATTTAACC | -0.0686
119 | AACGAGTA | 0.437
120 | GCAAAACA | -0.144
121 | ACGAAACC | 0.267
122 | CAGAGACA | -0.356
123 | ATACGTAA | 0.334
124 | AACGCAAT | 0.138
125 | CAAACCCA | 0.0481

Row | Sequence | PBM E-score
126 | CACGAATG | 0.0101
127 | CCGTGGCC | -0.206
128 | GAACCGTA | 0.269
129 | CGTACCAG | 0.39
130 | CCTATAGC | -0.286
131 | GACGAATC | 0.138
132 | ACGAAACT | 0.382
133 | TAATACTA | 0.105
134 | CTGAACTA | -0.104
135 | ACGAGGGA | 0.364
136 | ACCGACGG | 0.108
137 | CCGTACTA | 0.282
138 | GCTAAACC | 0.03
139 | CGTACAGA | 0.41
140 | CTACGATA | 0.31
141 | GCCACAGA | -0.149
142 | CCTATACC | 0.167
143 | CTTCATAA | -0.121
144 | ACGAGACT | 0.337
145 | GACGATCA | -0.0322
146 | ACGTACAA | 0.309
147 | CACGATCA | -0.0545
148 | CGCCTTGC | -0.288
149 | ATTGTTGG | -0.153
150 | TCACGAGA | 0.0145

Row | Sequence | PBM E-score
151 | ATTAAACG | 0.461
152 | CGCAAGCG | 0.115
153 | GGACCTAC | 0.0699
154 | CTATACTC | 0.0215
155 | CGCTCAGA | 0.121
156 | GTTCTCCA | -0.109
157 | GTTAACTA | 0.157
158 | GAAACGCA | -0.059
159 | ATAACCTC | -0.0875
160 | GGCAACAA | 0.0296
161 | CCTGAACG | 0.394
162 | ACGCATAA | 0.172
163 | AAAAGACA | 0.0436
164 | GCTCGTAC | 0.477
165 | TATACGGA | 0.47
166 | CCGAACGA | 0.384
167 | ACGTAGCA | 0.0515
168 | ATACGAAG | 0.476
169 | GGTGTCAA | -0.169
170 | AATGGAGA | -0.179
171 | CGGGAACA | 0.184
172 | AAGCTTGG | 0.127
173 | AAACGGCC | 0.359
174 | AATGGGCA | -0.00586
175 | CGCCAGCA | -0.169

Row | Sequence | PBM E-score
176 | AGTATAAG | 0.261
177 | AGACGGGG | -0.147
178 | CCTTACAA | -0.227
179 | CCTATGGC | -0.195
180 | ACACGGAG | -0.0181
181 | ACCACTGG | -0.0523
182 | AGACGAGC | 0.206
183 | CACCGTAA | 0.32
184 | AGTTCGAA | 0.0491
185 | AAACGACT | 0.456
186 | GCAAACGA | 0.462
187 | CTCGCTGA | -0.136
188 | CTTAGCGC | 0.126
189 | AAGAGTAG | -0.128
190 | CGAACGGA | 0.223
191 | TAATGTAA | -0.0142
192 | GACGAGGA | -0.00176
193 | AACGTCAC | -0.0182
194 | CGGCATAG | -0.0559
195 | AAGGACAT | 0.0482
196 | AGCAAGTC | -0.148
197 | ATGAACGA | 0.459
198 | CTTTCGGA | -0.11
199 | CATCAGCC | -0.104
200 | AAATACGA | 0.449

Row | Sequence | PBM E-score
201 | AGGAACGC | 0.114
202 | GGAAGCGA | 0.145
203 | GCTAGCTA | 0.0155
204 | CTAAGCGA | 0.416
205 | ACGTATAC | 0.445
206 | CAAACGAA | 0.467
207 | GAACGGTA | 0.283
208 | AAAACGAT | 0.265
209 | CGCTACGC | 0.136
210 | GTGTCCTA | -0.0178
211 | TCGTACGA | 0.471
212 | CACGAGCG | 0.17
213 | ATATAAGA | 0.22
214 | AGTTGTTC | 0.127
215 | GGTTCAAC | 0.0526
216 | CACCACCC | -0.124
217 | CTAGAGCA | -0.192
218 | CCTTAACG | 0.38
219 | AGTGCCAT | -0.133
